Test results as given in ChEMBL document CHEMBL2218924, “A broad activity screen in support of a chemogenomic map for kinase signalling research and drug discovery” (Biochem J, 2013).

Key:
[1] = target: Vascular endothelial growth factor receptor 3 (Homo sapiens) (UniProt P35916); details: at 10 µM
[2] = target: Macrophage colony-stimulating factor 1 receptor (Homo sapiens) (UniProt P07333); details: at 1 µM
[3] = target: Macrophage colony-stimulating factor 1 receptor (Homo sapiens) (UniProt P07333); details: at 10 µM
[4] = target: Tyrosine-protein kinase Fyn (Homo sapiens) (UniProt P06241); details: at 1 µM
[5] = target: Tyrosine-protein kinase Fyn (Homo sapiens) (UniProt P06241); details: at 10 µM
[6] = target: T1, Mitogen-activated protein kinase kinase kinase kinase 2 (Homo sapiens) (UniProt Q12851); details: at 1 µM
T1 sequence (whole entry): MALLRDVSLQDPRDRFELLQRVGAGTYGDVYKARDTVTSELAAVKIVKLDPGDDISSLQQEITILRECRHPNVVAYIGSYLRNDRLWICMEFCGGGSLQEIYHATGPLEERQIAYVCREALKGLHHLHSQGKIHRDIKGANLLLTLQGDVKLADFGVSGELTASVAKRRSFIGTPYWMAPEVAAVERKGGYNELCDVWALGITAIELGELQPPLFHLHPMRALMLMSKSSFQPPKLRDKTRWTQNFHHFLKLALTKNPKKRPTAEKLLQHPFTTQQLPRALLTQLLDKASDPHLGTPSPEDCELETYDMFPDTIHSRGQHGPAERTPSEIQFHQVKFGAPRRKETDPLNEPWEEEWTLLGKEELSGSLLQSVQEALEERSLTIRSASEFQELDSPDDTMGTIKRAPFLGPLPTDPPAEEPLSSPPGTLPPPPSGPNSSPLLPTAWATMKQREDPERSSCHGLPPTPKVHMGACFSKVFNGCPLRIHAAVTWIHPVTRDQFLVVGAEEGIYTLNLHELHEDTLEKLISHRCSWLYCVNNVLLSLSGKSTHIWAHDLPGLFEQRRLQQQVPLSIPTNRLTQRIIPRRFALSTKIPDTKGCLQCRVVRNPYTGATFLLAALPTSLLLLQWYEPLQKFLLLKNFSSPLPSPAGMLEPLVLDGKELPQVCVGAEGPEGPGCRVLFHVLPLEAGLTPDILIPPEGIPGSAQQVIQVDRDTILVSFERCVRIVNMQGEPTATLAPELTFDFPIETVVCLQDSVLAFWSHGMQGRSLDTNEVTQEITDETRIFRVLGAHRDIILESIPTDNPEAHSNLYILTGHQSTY

[7] = target: T1, Mitogen-activated protein kinase kinase kinase kinase 2 (Homo sapiens); details: at 10 µM
[8] = target: G protein-coupled receptor kinase 5 (Homo sapiens) (UniProt P34947); details: at 10 µM
[9] = target: G protein-coupled receptor kinase 6 (Homo sapiens) (UniProt P43250); details: at 10 µM
[10] = target: T2, Rhodopsin kinase GRK7 (Homo sapiens) (UniProt Q8WTQ7); details: at 1 µM
T2 sequence (whole entry): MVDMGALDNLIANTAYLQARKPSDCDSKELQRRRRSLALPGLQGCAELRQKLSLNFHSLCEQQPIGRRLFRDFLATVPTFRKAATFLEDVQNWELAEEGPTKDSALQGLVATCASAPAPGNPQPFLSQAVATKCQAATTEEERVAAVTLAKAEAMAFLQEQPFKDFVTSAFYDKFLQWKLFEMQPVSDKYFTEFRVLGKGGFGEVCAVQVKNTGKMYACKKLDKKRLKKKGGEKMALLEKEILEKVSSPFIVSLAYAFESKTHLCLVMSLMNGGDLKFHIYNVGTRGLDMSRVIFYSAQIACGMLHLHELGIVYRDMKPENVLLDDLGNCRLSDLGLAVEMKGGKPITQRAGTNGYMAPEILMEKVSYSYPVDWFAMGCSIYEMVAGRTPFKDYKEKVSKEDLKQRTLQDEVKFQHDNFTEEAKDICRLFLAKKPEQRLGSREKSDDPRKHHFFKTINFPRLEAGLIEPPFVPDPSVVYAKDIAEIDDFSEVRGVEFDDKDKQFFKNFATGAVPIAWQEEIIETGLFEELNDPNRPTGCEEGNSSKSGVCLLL

Chain of Tyrosine-protein kinase Fyn (Homo sapiens) (P06241 2-537 limits assumed): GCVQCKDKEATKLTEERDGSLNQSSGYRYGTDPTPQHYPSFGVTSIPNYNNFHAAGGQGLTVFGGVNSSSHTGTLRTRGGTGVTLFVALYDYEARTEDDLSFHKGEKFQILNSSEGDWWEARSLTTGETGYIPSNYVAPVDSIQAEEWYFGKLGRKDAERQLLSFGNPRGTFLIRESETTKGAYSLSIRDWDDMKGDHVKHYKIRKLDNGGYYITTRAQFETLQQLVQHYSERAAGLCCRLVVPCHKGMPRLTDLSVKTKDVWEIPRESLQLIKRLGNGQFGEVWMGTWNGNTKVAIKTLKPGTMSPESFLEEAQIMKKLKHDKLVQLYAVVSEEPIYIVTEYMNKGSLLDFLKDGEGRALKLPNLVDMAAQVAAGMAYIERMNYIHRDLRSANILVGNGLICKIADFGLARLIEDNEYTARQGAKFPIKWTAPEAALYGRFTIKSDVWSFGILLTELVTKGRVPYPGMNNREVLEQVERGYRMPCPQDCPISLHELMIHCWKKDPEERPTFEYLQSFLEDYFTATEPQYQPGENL
Chain of Vascular endothelial growth factor receptor 3 (Homo sapiens) (P35916 whole entry): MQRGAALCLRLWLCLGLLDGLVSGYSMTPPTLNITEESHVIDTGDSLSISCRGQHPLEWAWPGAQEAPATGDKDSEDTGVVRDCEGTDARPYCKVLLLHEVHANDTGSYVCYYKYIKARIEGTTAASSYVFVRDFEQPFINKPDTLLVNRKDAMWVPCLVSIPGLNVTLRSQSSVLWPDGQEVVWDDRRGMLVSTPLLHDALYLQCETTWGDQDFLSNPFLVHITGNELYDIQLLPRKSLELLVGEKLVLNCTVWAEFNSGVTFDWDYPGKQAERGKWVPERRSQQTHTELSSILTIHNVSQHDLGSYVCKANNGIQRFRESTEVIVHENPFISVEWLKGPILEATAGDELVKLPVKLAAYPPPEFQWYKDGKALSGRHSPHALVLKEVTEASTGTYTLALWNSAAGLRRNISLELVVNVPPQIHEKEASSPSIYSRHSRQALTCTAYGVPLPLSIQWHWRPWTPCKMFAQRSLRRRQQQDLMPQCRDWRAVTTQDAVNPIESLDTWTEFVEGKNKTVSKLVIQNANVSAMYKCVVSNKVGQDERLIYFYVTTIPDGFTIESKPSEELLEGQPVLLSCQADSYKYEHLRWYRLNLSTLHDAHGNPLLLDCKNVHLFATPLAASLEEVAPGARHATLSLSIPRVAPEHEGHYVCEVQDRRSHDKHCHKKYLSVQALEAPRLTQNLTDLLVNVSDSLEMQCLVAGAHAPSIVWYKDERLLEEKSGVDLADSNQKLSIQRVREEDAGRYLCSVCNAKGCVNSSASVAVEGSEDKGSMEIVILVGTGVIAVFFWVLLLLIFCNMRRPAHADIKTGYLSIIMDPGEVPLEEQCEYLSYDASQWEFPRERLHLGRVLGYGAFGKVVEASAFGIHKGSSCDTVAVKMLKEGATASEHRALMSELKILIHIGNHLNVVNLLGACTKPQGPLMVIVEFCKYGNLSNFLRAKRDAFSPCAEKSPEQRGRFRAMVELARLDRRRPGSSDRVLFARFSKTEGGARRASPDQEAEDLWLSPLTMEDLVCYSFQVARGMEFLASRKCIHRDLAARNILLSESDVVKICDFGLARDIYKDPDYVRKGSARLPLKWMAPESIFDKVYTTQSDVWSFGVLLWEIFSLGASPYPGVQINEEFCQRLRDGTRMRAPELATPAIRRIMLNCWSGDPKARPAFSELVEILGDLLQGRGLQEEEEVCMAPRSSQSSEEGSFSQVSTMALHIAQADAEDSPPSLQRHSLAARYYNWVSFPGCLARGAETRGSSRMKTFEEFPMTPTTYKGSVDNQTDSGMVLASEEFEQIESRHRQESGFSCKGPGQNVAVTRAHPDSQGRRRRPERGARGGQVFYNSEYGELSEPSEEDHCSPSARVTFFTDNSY
Chain of Macrophage colony-stimulating factor 1 receptor (Homo sapiens) (P07333 whole entry): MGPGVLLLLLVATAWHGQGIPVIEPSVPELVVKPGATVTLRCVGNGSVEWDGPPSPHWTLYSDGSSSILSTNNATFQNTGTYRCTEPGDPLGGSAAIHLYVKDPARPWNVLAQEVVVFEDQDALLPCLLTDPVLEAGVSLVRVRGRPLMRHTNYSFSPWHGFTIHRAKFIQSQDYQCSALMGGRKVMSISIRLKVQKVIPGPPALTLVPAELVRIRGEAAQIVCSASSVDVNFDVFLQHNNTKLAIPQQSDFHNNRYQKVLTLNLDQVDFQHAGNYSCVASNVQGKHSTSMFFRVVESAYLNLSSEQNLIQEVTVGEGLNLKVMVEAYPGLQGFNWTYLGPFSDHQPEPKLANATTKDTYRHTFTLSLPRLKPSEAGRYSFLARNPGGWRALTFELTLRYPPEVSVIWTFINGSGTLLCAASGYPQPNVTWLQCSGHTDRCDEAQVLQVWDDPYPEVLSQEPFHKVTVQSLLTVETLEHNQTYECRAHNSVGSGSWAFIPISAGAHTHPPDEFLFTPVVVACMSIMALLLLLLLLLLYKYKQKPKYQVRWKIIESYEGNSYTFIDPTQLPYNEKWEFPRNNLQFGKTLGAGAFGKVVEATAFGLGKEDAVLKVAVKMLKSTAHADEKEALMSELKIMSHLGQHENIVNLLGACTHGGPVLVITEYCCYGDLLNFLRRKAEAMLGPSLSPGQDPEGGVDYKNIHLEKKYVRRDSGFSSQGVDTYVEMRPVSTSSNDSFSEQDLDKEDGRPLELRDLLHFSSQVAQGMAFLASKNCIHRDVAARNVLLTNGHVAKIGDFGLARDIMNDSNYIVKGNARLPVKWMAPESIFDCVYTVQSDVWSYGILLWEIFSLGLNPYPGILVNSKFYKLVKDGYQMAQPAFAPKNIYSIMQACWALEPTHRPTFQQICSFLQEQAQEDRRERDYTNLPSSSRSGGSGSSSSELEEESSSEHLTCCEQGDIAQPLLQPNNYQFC
Chain of G protein-coupled receptor kinase 5 (Homo sapiens) (P34947 whole entry, looked up): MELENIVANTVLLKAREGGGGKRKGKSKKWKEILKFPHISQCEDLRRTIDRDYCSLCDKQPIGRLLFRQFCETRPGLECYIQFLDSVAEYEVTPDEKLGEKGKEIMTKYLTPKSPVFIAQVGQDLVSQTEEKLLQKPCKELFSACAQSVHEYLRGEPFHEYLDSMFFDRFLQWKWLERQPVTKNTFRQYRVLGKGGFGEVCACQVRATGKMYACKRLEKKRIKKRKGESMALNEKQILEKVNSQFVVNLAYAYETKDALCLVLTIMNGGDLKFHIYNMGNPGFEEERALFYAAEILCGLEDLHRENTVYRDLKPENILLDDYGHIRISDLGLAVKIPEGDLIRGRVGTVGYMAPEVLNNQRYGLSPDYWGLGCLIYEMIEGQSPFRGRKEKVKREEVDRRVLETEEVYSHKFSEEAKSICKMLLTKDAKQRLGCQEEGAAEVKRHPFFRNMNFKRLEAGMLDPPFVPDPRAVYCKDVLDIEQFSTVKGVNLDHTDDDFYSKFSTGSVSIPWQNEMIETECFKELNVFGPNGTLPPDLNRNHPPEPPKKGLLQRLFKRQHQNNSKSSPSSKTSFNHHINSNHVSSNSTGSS
Chain of G protein-coupled receptor kinase 6 (Homo sapiens) (P43250 whole entry, looked up): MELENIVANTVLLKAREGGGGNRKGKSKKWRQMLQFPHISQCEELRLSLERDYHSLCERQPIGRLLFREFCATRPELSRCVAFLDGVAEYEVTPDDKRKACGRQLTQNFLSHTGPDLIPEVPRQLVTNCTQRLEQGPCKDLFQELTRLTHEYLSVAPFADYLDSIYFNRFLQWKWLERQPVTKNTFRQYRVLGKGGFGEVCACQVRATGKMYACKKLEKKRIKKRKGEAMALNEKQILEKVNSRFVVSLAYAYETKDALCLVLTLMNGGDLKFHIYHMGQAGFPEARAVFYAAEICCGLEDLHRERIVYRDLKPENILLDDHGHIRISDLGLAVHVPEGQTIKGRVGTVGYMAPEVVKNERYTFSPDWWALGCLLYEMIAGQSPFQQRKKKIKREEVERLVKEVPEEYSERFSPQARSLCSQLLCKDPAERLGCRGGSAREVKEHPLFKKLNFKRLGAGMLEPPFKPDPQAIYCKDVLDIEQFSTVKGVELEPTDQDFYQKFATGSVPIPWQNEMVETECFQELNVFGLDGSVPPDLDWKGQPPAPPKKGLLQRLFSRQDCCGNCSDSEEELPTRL

Structure (SMILES) | residual activity [1] | residual activity [2] | residual activity [3] | residual activity [4] | residual activity [5] | residual activity [6] | residual activity [7] | residual activity [8] | residual activity [9] | residual activity [10]
NC(=O)Nc1sc(-c2ccc(F)cc2)cc1C(N)=O | 0% | 11% | 2% | 24% | 5% | 25% | 5% | 82% | 74% | 67%
O=C1NC(=O)C(c2c[nH]c3ccccc23)=C1c1c[nH]c2ccccc12 | 1% | 82% | 32% | 83% | 29% | 80% | 19% |  | 68% | 78%
Cn1c2ccccc2c2c3c(c4c5ccccc5n(CCC#N)c4c21)CNC3=O | 3% | 14% | 5% | 47% | 58% | 2% | 1% | 75% |  | 16%
Cn1sc(=O)n(Cc2ccccc2)c1=O | 79% | 91% | 80% | 99% | 96% | 88% | 81% | 85% | 80% | 89%
CC(C)c1nn(-c2c(Cl)cccc2Cl)c2nc(Cc3ccc(OCCO)cc3)[nH]c(=O)c12 | 56% | 62% | 51% | 67% | 74% | 99% | 70% | 78% | 86% | 93%
CCN(CC)CCNC(=O)c1c(C)[nH]c(/C=C2\C(=O)Nc3ccc(Cl)cc32)c1C | 1% | 0% | 0% | 6% | 1% | 5% | 0% | 33% | 17% | 57%
O=C1Cc2c([nH]c3ccc([N+](=O)[O-])cc23)-c2ccccc2N1 | 32% | 33% | 26% | 20% | 0% | 2% | 5% |  |  | 
O=C(c1cc2cc(O)ccc2[nH]1)c1cc2cc(O)ccc2[nH]1 | 1% | 54% | 10% | 7% | 1% | 24% | 4% | 82% | 78% | 75%
COc1ccc(-c2cnc3c(-c4ccsc4)cnn3c2)cc1 | 7% | 28% | 5% | 98% | 84% | 96% | 83% |  | 88% | 
O=c1cc(N2CCOCC2)oc2c1ccc1ccccc12 | 92% | 111% | 102% | 83% | 102% | 91% | 86% | 96% | 92% | 98%
COc1cc2nccc(Oc3ccc(NC(=S)NC(=O)c4ccccc4C)cc3)c2cc1OC | 0% | 0% | -1% | -1% | 0% | 68% | 44% | 88% | 79% | 88%
COc1ccc(CNC(=O)Nc2ncc([N+](=O)[O-])s2)cc1 | 17% | 77% | 58% | 105% |  |  |  |  |  | 
CCOC(=O)c1c(C)[nH]c(/C=C2\C(=O)Nc3ccccc32)c1C | 3% | 20% | 9% | 87% | 99% | 89% | 77% |  | 94% | 
CCCC(=O)Oc1ccc2[nH]c(C(=O)c3cc4ccccc4[nH]3)cc2c1 | 68% | 78% | 83% | 78% | 89% | 86% | 70% | 95% | 78% | 93%
Nc1ncnc2c1c(-c1ccc(Oc3ccccc3)cc1)cn2C1CCCC1 | 0% | 18% | 1% | 0% | 0% | 87% | 54% | 89% | 73% | 87%
O=C1NC(=O)C(c2cn(CCCO)c3ncccc23)=C1c1cnccn1 | 30% | 54% | 49% | 69% | 87% | 86% | 79% | 93% |  | 
Cc1cc(C)c(/C=C2\C(=O)Nc3ccccc32)[nH]1 | 0% | 2% | 0% | 75% | 19% | 57% | 11% |  |  | 74%
O=C1C(Cl)=C(N2C(=O)CCC2=O)C(=O)c2ccccc21 | 80% | 73% | 65% | 76% | 75% | 90% | 89% | 94% | 91% | 99%
c1ccc(-c2cnc(Nc3ccc(OCCN4CCCC4)cc3)s2)cc1 | 1% | 1% | 1% | 55% | 13% | 100% | 39% | 105% |  | 105%
O=C(CCCc1ccc(-c2ccccc2F)cc1)Nc1ccc(O)cc1 | 83% | 97% | 43% | 82% | 72% | 96% | 89% | 91% | 90% | 104%
O=C(O)/C=C/c1cc(Br)c(Br)c(Br)c1Br | 27% | 79% | 62% | 89% | 88% | 100% | 72% | 91% | 84% | 105%
Nc1nc(Nc2ccc(S(N)(=O)=O)cc2)nn1C(=O)c1c(F)cccc1F | 0% | 30% | 7% | 51% | 10% | 33% | 6% | 24% |  | 55%
Nc1ncnc2[nH]nc(Nc3ccc(F)cc3)c12 | 41% | 69% | 27% | 54% | 17% | 98% | 49% | 97% | 97% | 110%
O=c1cc(N2CCNCC2)oc2c(-c3ccccc3)cccc12 | 90% | 61% | 78% | 88% | 88% | 90% | 83% | 104% | 84% | 95%
CCCCc1c(-c2ccc(OC)cc2)[nH]c2nccnc12 | 3% | 14% | 8% | 40% | 37% | 22% | 32% |  |  | 77%
O=C1NC(=O)c2c1c1c3ccccc3[nH]c1n1cncc21 | 2% | 26% | 23% | 51% | 42% | 58% | 53% | 70% | 75% | 84%
